# Data from the supplement of paper PMC8728848.
# This is one part of a sample in which the strongest signals are shown more often than they occur.
# B1: SAOUHSC 02783 (Staphylococcus aureus), Q5HD69 (protein)
# chain: MIHSKKLTLGICLVLLIILIVGYVIMTKTNGRNAQIKDTFNQTLKLYPTKNLDDFYDKEGFRDQEFKKGDKGTWIVNSEMVIEPKGKDMETRGMVLYINRNTRTTKGYYFISEMTDDSNGRPKDDEKRYPVKMEHNKIIPTKPLPNDKLKKEIENFKFFVQYGNFKDINDYKDGDISYNPNVPSYSAKYQLNNDDYNVQQLRKRYDIPTKQAPKLLLKGDGDLKGSSVGSRSLEFTFVENKEENIYFTDSVQYTPSEDTRYESN
# Legend:
# Assay in all cases: glycan array binding signal (z-score within array); higher = stronger binding
# Settings in all cases: glycan notation: IUPAC condensed, linker removed
# [1] = target: Fuc(a1-2)Gal(b1-3)GlcNAc(b1-2)Man(a1-3)[Fuc(a1-2)Gal(b1-3)GlcNAc(b1-2)Man(a1-6)]Man(b1-4)GlcNAc(b1-4)[Fuc(a1-6)]GlcNAc
# How it was run: (§1)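 The binding signal is a Z-score computed within each array. Data were drawn from 3228 arrays in the Consortium for Functional Glycomics database, restricted to those with a known protein sequence. Scores were averaged over arrays of the same protein sequence at different concentrations or buffers, and over linkers, and negative values can be taken as non-binding.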
# [2] = target: Fuc(a1-2)Gal(b1-4)GlcNAc(b1-3)Gal(b1-4)GlcNAc(b1-2)Man(a1-3)[Fuc(a1-2)Gal(b1-4)GlcNAc(b1-3)Gal(b1-4)GlcNAc(b1-2)Man(a1-6)]Man(b1-4)GlcNAc(b1-4)GlcNAc
# How it was run: as §1
# [3] = target: Fuc(a1-2)Gal(b1-4)GlcNAc(b1-3)GalNAc
# How it was run: as §1
# [4] = target: Fuc(a1-2)Gal(b1-4)[Fuc(a1-3)]GlcNAc(b1-2)[Fuc(a1-2)Gal(b1-4)[Fuc(a1-3)]GlcNAc(b1-4)]Man(a1-3)[Fuc(a1-2)Gal(b1-4)[Fuc(a1-3)]GlcNAc(b1-2)Man(a1-6)]Man(b1-4)GlcNAc(b1-4)GlcNAc
# How it was run: as §1
# [5] = target: Fuc(a1-2)Gal(b1-4)[Fuc(a1-3)]GlcNAc(b1-3)Gal(b1-4)[Fuc(a1-3)]GlcNAc(b1-3)Gal(b1-4)[Fuc(a1-3)]GlcNAc
# How it was run: as §1
# [6] = target: Fuc(a1-2)Gal6S(b1-4)Glc6S
# How it was run: as §1
# [7] = target: Fuc(a1-2)[Gal(a1-3)]Gal(b1-4)GlcNAc(b1-2)Man(a1-3)[Fuc(a1-2)[Gal(a1-3)]Gal(b1-4)GlcNAc(b1-2)Man(a1-6)]Man(b1-4)GlcNAc(b1-4)[Fuc(a1-6)]GlcNAc
# How it was run: as §1
# [8] = target: Gal(a1-3)Gal(b1-4)GlcNAc(b1-2)Man
# How it was run: as §1
# [9] = target: Gal(b1-3)GalNAc(a1-3)[Fuc(a1-2)]Gal(b1-4)GlcNAc
# How it was run: as §1
# Gal(b1-3)GalNAc(b1-3)Gal = target: Gal(b1-3)GalNAc(b1-3)Gal
# How it was run: as §1
# Gal(b1-3)GlcNAc = target: Gal(b1-3)GlcNAc
# How it was run: as §1
# [10] = target: Gal(b1-3)GlcNAc(b1-2)Man(a1-3)[GlcNAc(b1-4)][Gal(b1-3)GlcNAc(b1-2)Man(a1-6)]Man(b1-4)GlcNAc(b1-4)GlcNAc
# How it was run: as §1
# [11] = target: Gal(b1-3)[GlcNAc(b1-6)]GalNAc
# How it was run: as §1
# [12] = target: Gal(b1-4)GlcNAc(b1-2)Man(a1-3)[Gal(b1-4)GlcNAc(b1-2)Man(a1-6)][GlcNAc(b1-4)]Man(b1-4)GlcNAc(b1-4)[Fuc(a1-6)]GlcNAc
# How it was run: as §1
# [13] = target: Gal(b1-4)GlcNAc(b1-2)Man(a1-3)[Man(a1-6)]Man(b1-4)GlcNAc(b1-4)GlcNAc
# How it was run: as §1
# [14] = target: Gal(b1-4)GlcNAc(b1-3)Gal(b1-4)GlcNAc(b1-2)Man(a1-3)[Gal(b1-4)GlcNAc(b1-3)Gal(b1-4)GlcNAc(b1-2)Man(a1-6)]Man(b1-4)GlcNAc(b1-4)GlcNAc
# How it was run: as §1
# Gal(b1-6)Gal = target: Gal(b1-6)Gal
# How it was run: as §1
# [15] = target: Gal3S(b1-3)[Fuc(a1-4)]GlcNAc
# How it was run: as §1
# [16] = target: Gal3S(b1-4)[Fuc(a1-3)]GlcNAc
# How it was run: as §1
# Gal6S(b1-3)GlcNAc = target: Gal6S(b1-3)GlcNAc
# How it was run: as §1
# GalNAc4S6S(b1-4)GlcNAc = target: GalNAc4S6S(b1-4)GlcNAc
# How it was run: as §1
# GlcA(b1-6)Gal = target: GlcA(b1-6)Gal
# How it was run: as §1
# [17] = target: GlcNAc(a1-4)Gal(b1-4)GlcNAc
# How it was run: as §1
# [18] = target: GlcNAc(b1-2)Man(a1-3)[GlcNAc(b1-4)][GlcNAc(b1-2)Man(a1-6)]Man(b1-4)GlcNAc(b1-4)GlcNAc
# How it was run: as §1
# [19] = target: GlcNAc(b1-2)[GlcNAc(b1-4)]Man(a1-3)[GlcNAc(b1-2)Man(a1-6)]Man(b1-4)GlcNAc(b1-4)GlcNAc
# How it was run: as §1
# [20] = target: GlcNAc(b1-2)[GlcNAc(b1-4)]Man(a1-3)[GlcNAc(b1-4)][GlcNAc(b1-2)[GlcNAc(b1-6)]Man(a1-6)]Man(b1-4)GlcNAc(b1-4)GlcNAc
# How it was run: as §1
# GlcNAc(b1-3)Fuc = target: GlcNAc(b1-3)Fuc
# How it was run: as §1
# [21] = target: GlcNAc(b1-3)Gal(b1-3)GalNAc
# How it was run: as §1
# [22] = target: GlcNAc(b1-3)Gal(b1-4)GlcNAc(b1-3)Gal(b1-4)GlcNAc(b1-2)Man(a1-3)[GlcNAc(b1-3)Gal(b1-4)GlcNAc(b1-3)Gal(b1-4)GlcNAc(b1-2)Man(a1-6)]Man(b1-4)GlcNAc(b1-4)GlcNAc
# How it was run: as §1
# [23] = target: GlcNAc(b1-3)Gal(b1-4)GlcNAc(b1-3)Gal(b1-4)GlcNAc(b1-2)[GlcNAc(b1-3)Gal(b1-4)GlcNAc(b1-3)Gal(b1-4)GlcNAc(b1-6)]Man(a1-6)[GlcNAc(b1-3)Gal(b1-4)GlcNAc(b1-3)Gal(b1-4)GlcNAc(b1-2)Man(a1-3)]Man(b1-4)GlcNAc(b1-4)[Fuc(a1-6)]GlcNAc
# How it was run: as §1
# [24] = target: GlcNAc(b1-4)GlcNAc(b1-4)GlcNAc(b1-4)GlcNAc(b1-4)GlcNAc
# How it was run: as §1
# [25] = target: GlcNAc(b1-6)Gal(b1-4)GlcNAc
# How it was run: as §1
# [26] = target: Man(a1-2)Man(a1-3)[Man(a1-6)]Man(a1-6)[Man(a1-2)Man(a1-3)]Man(b1-4)GlcNAc(b1-4)GlcNAc
# How it was run: as §1
# [27] = target: Neu5Ac(a2-3)Gal(b1-3)GalNAc(b1-4)[Neu5Ac(a2-8)Neu5Ac(a2-3)]Gal(b1-4)Glc
# How it was run: as §1
# [28] = target: Neu5Ac(a2-3)Gal(b1-3)GlcNAc(b1-2)Man(a1-3)[Neu5Ac(a2-3)Gal(b1-3)GlcNAc(b1-2)Man(a1-6)]Man(b1-4)GlcNAc(b1-4)GlcNAc
# How it was run: as §1
# [29] = target: Neu5Ac(a2-3)Gal(b1-4)GlcNAc(b1-2)Man(a1-3)[Neu5Ac(a2-3)Gal(b1-4)GlcNAc(b1-2)Man(a1-6)]Man(b1-4)GlcNAc(b1-4)GlcNAc
# How it was run: as §1
# [30] = target: Neu5Ac(a2-3)Gal(b1-4)GlcNAc(b1-3)Gal(b1-4)[Fuc(a1-3)]GlcNAc
# How it was run: as §1
# [31] = target: Neu5Ac(a2-3)Gal(b1-4)[Fuc(a1-3)]GlcNAc
# How it was run: as §1
# [32] = target: Neu5Ac(a2-3)Gal(b1-4)[Fuc(a1-3)]GlcNAc(b1-3)Gal
# How it was run: as §1
# [33] = target: Neu5Ac(a2-6)Gal(b1-4)GlcNAc(b1-2)Man(a1-3)[Neu5Ac(a2-6)Gal(b1-4)GlcNAc(b1-2)Man(a1-6)]Man(b1-4)GlcNAc(b1-4)[Fuc(a1-6)]GlcNAc
# How it was run: as §1
# [34] = target: Neu5Ac(a2-6)Gal(b1-4)GlcNAc(b1-2)[Neu5Ac(a2-6)Gal(b1-4)GlcNAc(b1-4)]Man(a1-3)[GlcNAc(b1-4)][Neu5Ac(a2-6)Gal(b1-4)GlcNAc(b1-4)Man(a1-6)]Man(b1-4)GlcNAc(b1-4)GlcNAc
# How it was run: as §1
# [35] = target: Neu5Ac(a2-6)GlcNAc(b1-4)GlcNAc
# How it was run: as §1
# [36] = target: Neu5Ac(a2-8)Neu5Ac(a2-3)[GalNAc(b1-4)]Gal(b1-4)Glc
# How it was run: as §1
# [37] = target: Neu5Ac(a2-8)Neu5Gc(a2-3)Gal(b1-4)GlcNAc
# How it was run: as §1
# [38] = target: Neu5Ac9Ac(a2-6)Gal(b1-4)GlcNAc
# How it was run: as §1
# [39] = target: Neu5Gc(a2-3)Gal(b1-4)GlcNAc
# How it was run: as §1
# [40] = target: Neu5Gc(b2-6)Gal(b1-4)GlcNAc
# How it was run: as §1
binder,measurement,setting,value
B1,glycan array binding signal (z-score),[1],2.61
same,glycan array binding signal (z-score),[2],-0.248
same,glycan array binding signal (z-score),[3],0.108
same,glycan array binding signal (z-score),[4],4.52
same,glycan array binding signal (z-score),[5],-0.71
same,glycan array binding signal (z-score),[6],0.515
same,glycan array binding signal (z-score),[7],-1.39
same,glycan array binding signal (z-score),[8],-0.596
same,glycan array binding signal (z-score),[9],-1.73
same,glycan array binding signal (z-score),Gal(b1-3)GalNAc(b1-3)Gal,-0.932
same,glycan array binding signal (z-score),Gal(b1-3)GlcNAc,0.236
same,glycan array binding signal (z-score),[10],3.09
same,glycan array binding signal (z-score),[11],-0.308
same,glycan array binding signal (z-score),[12],-0.077
same,glycan array binding signal (z-score),[13],5.18
same,glycan array binding signal (z-score),[14],2.58
same,glycan array binding signal (z-score),Gal(b1-6)Gal,0.805
same,glycan array binding signal (z-score),[15],-0.32
same,glycan array binding signal (z-score),[16],-0.324
same,glycan array binding signal (z-score),Gal6S(b1-3)GlcNAc,-0.599
same,glycan array binding signal (z-score),GalNAc4S6S(b1-4)GlcNAc,-0.245
same,glycan array binding signal (z-score),GlcA(b1-6)Gal,2.83
same,glycan array binding signal (z-score),[17],-0.454
same,glycan array binding signal (z-score),[18],-0.821
same,glycan array binding signal (z-score),[19],1.11
same,glycan array binding signal (z-score),[20],-0.289
same,glycan array binding signal (z-score),GlcNAc(b1-3)Fuc,-0.235
same,glycan array binding signal (z-score),[21],-0.447
same,glycan array binding signal (z-score),[22],2.6
same,glycan array binding signal (z-score),[23],2.84
same,glycan array binding signal (z-score),[24],-0.476
same,glycan array binding signal (z-score),[25],0.133
same,glycan array binding signal (z-score),[26],0.494
same,glycan array binding signal (z-score),[27],-0.869
same,glycan array binding signal (z-score),[28],6.23
same,glycan array binding signal (z-score),[29],0.306
same,glycan array binding signal (z-score),[30],-0.998
same,glycan array binding signal (z-score),[31],-1.44
same,glycan array binding signal (z-score),[32],-0.162
same,glycan array binding signal (z-score),[33],2.81
same,glycan array binding signal (z-score),[34],0.093
same,glycan array binding signal (z-score),[35],1.36
same,glycan array binding signal (z-score),[36],-0.759
same,glycan array binding signal (z-score),[37],-1.02
same,glycan array binding signal (z-score),[38],1.65
same,glycan array binding signal (z-score),[39],3.09
same,glycan array binding signal (z-score),[40],-0.76
